Sampled rows, rich in hits. Any-hit rate of the full collection: about 4.5%.
DAX1 inh-1: inhibitors of DAX1 repression of SF-1 activated StAR promoter; HEK293T StAR-luciferase reporter, SF-1/DAX-1 repression relief; inhibition, % at 6.8 µM; 370,000 tested, 1.1% active;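 active = inhibition above the mean over all tested compounds plus 3 SD, cut at about 3.6% in these data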;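 also: 0% = DAX-1 cells with DMSO and 100% = cells lacking DAX-1 with DMSO; higher inhibition means more luminescence from relief of DAX-1 repression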
DAX1 inh-2: inhibitors of human orphan nuclear receptor DAX1 (NR0B1); P51843; HEK293 Gal4-DAX1 luciferase reporter, luminescence; inhibition, % at 6.75 µM; 340,000 tested, 0.99% active;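 active = inhibition above the mean over all tested compounds plus 3 SD, cut at about 4.2% in these data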;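 also: 0% = DAX1-transfected cells with DMSO and 100% = empty-vector control cells with DMSO; inhibition shows as a rise in luminescence from relieved DAX1 repression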
Target sequence (P51843 207-470 limits assumed): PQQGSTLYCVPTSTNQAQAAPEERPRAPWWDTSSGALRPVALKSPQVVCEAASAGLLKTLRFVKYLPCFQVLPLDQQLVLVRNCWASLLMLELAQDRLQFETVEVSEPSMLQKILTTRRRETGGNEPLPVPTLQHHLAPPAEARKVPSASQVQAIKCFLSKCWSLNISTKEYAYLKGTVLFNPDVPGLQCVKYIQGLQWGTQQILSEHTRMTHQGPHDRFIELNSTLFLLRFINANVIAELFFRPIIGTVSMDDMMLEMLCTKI
hgDAF-12 ag: activates the H. glycines DAF-12 receptor ligand-binding domain. HEK293 GAL4-hgDAF12 UAS-luciferase reporter, agonist luminescence; normalized to butyrate control. activation, % at 6.8 µM. 370,000 tested, 1.8% active;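 active = activation above a cutoff set at the mean of all screened compounds plus 3 SD, cut at about 10% in these data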;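 also: 0% = DMSO wells and 100% = sodium butyrate wells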
hcDAF12 agonist: H. contortus DAF-12 activation, primary screen; HEK293 hcDAF-12 lit1-tk-luc reporter, luminescence; 0% DMSO, 100% Δ7-dafachronic acid; activation, % at 6.8 µM; 370,000 tested, 1.4% active; AID 652067;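 active = activation above the mean of all tested compounds plus 3 SD, cut at about 5.5% in these data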;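 also: 100% = response to 3 µM Δ7-dafachronic acid high control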
FXN GAA850 act: frataxin GAA850 promoter activation; HEK293 lucGAA850 FXN promoter luciferase reporter, 24 h; percent of 10 µM SAHA response; activation, % at 6 µM; 360,000 tested, 0.56% active;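 active = activation above the average of all compounds screened plus 3 SD, cutoff fixed separately per campaign, cut at about 7.5% in these data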;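 also: 0% = DMSO wells and 100% = 10 µM SAHA wells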
ssDAF12 agonist: S. stercoralis DAF-12 activation, primary screen; HEK293 ssDAF-12/GRIP1 lit1-tk-luc reporter, luminescence; % of 3 µM dafachronic acid response; activation, % at 6.8 µM; 370,000 tested, 1% active; AID 652126;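 active = activation above the mean over all tested compounds plus 3 SD, cut at about 0.9% in these data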;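 also: 0% = DMSO-only wells and 100% = 3 µM delta7-dafachronic acid wells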
LXRb hcDAF ctr: counter-screen for hcDAF-12 agonists: agonists of human LXR-beta; shares compounds with hcDAF12 agonist; HEK293 Gal4-LXR tk-luc reporter, luminescence, 24 h; normalized: DMSO 0%, positive control 100%; activation, % at 6.8 µM; 3,400 tested, under 10 active;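 active = mean percent activation of the reporter above a cutoff set as the average over tested compounds plus their standard deviation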
Target sequence (P55055 whole entry, looked up, the tested form may be a part): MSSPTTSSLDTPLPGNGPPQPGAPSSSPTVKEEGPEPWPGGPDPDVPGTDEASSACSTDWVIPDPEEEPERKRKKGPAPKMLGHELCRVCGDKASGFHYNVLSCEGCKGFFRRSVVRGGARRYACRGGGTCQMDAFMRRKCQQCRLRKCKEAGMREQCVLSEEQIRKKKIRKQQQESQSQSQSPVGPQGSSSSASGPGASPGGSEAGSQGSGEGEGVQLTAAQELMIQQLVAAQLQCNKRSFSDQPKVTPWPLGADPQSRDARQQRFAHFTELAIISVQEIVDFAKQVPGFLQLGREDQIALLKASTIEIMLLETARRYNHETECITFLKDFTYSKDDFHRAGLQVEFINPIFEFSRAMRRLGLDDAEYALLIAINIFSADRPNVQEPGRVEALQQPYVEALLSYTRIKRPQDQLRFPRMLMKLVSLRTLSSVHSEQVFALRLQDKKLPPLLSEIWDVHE
hcDAF12 conf: confirmation of H. contortus DAF-12 agonists; 3,400 tested, 61% active; activation, % at 6.8 µM; HEK293 hcDAF-12 lit1-tk-luc reporter, luminescence; % of Δ7-dafachronic acid response; shares compounds with hcDAF12 agonist;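 active = mean activation across triplicate tests above the threshold derived from the earlier primary screen, cut at about 5.5% in these data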;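 also: 0% = DMSO only wells and 100% = 3 µM Δ7-dafachronic acid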
The depositor's hits bear a star.

Results for CC(C)N1CCCCC(NC(=O)c2ccccc2)C1=O (configuration not stated) ?
DAX1 inh-1: 1; hgDAF-12 ag: 0; hcDAF12 agonist: -2; ssDAF12 agonist: -2

How did CCOCCOC(=O)c1[nH]c2c(c1C)C(=O)CC(c1ccc(N(C)C)cc1)C2 (configuration not stated) do in these assays?
DAX1 inh-1: 0; DAX1 inh-2: 0; hgDAF-12 ag: 1; hcDAF12 agonist: -2; FXN GAA850 act: 1; ssDAF12 agonist: -3

How did COC(=O)[C@]12C[C@H](CC(=O)NCc3ccc(C)o3)C(=O)N(Cc3ccco3)C1=C[C@H](C1CCCC1)O[C@@H]2C do in these assays?
DAX1 inh-1: -1; hgDAF-12 ag: -5; hcDAF12 agonist: -2; ssDAF12 agonist: -1

Results for Oc1ccccc1OCc1nc2ccccc2s1 ?
DAX1 inh-1: 3; DAX1 inh-2: 2; hgDAF-12 ag: 11*; hcDAF12 agonist: 7.1*; FXN GAA850 act: 3; ssDAF12 agonist: 1.4*; LXRb hcDAF ctr: 1; hcDAF12 conf: 6.2*

How did Cc1ccccc1N=Nc1c(N)[nH]n(-c2ccccc2)c1=O do in these assays?
DAX1 inh-1: 2; hgDAF-12 ag: 8; hcDAF12 agonist: 6.8*; ssDAF12 agonist: 1; LXRb hcDAF ctr: 1; hcDAF12 conf: 5

How did CCN(CC)CCn1c(NC(=O)c2ccc(C)cc2)nc2ccccc21 do in these assays?
DAX1 inh-1: 1; DAX1 inh-2: 3; hgDAF-12 ag: 10; hcDAF12 agonist: 11*; FXN GAA850 act: 2; ssDAF12 agonist: 1.0*; LXRb hcDAF ctr: 0; hcDAF12 conf: 5

What do the screens show for `COc1ccc(/C=C2\CCc3ccccc3C2=O)cc1OC`?
DAX1 inh-1: 2; DAX1 inh-2: 0; hgDAF-12 ag: 4; hcDAF12 agonist: 0; FXN GAA850 act: 5; ssDAF12 agonist: -1

How did COc1ccc(C(C#N)N2N=C(c3ccccc3)CC2c2ccccc2)cc1OC (configuration not stated) do in these assays?
DAX1 inh-1: 2; DAX1 inh-2: 2; hgDAF-12 ag: 7; hcDAF12 agonist: 8.7*; FXN GAA850 act: 7; ssDAF12 agonist: 0; LXRb hcDAF ctr: 0; hcDAF12 conf: 2

How did Cc1nc(NC(=O)c2cccnc2Cl)sc1C do in these assays?
DAX1 inh-1: 1; DAX1 inh-2: 3; hgDAF-12 ag: 9; hcDAF12 agonist: 8.5*; FXN GAA850 act: 2; ssDAF12 agonist: 1; LXRb hcDAF ctr: 1; hcDAF12 conf: 5

How did Cc1ccc(S(=O)(=O)N/N=C\C=C\c2ccccc2)cc1 do in these assays?
DAX1 inh-1: 1; DAX1 inh-2: 0; hgDAF-12 ag: 3; hcDAF12 agonist: 6.7*; FXN GAA850 act: -1; ssDAF12 agonist: -1; LXRb hcDAF ctr: 0; hcDAF12 conf: 0

Results for O=C1C=CC(=O)N1c1ccc2ccccc2c1 ?
DAX1 inh-1: -1; DAX1 inh-2: 2; hgDAF-12 ag: 8; hcDAF12 agonist: 7.4*; FXN GAA850 act: 4; ssDAF12 agonist: 0; LXRb hcDAF ctr: 0; hcDAF12 conf: 1

What do the screens show for `CCc1ccccc1CNC(=O)C1CCC(CNS(=O)(=O)c2cccc3cccnc23)CC1` (configuration not stated)?
DAX1 inh-1: 0; hgDAF-12 ag: -1; hcDAF12 agonist: -2; ssDAF12 agonist: -1

Results for O=C(NN1CCOCC1)NC12CC3CC(CC(C3)C1)C2 ?
DAX1 inh-1: 0; DAX1 inh-2: 1; hgDAF-12 ag: -3; hcDAF12 agonist: 0; FXN GAA850 act: 0; ssDAF12 agonist: -1

What do the screens show for `O=CN1Cc2[nH]c3ccccc3c2N(c2ccc(Cl)cc2)C1=O`?
DAX1 inh-1: 0; DAX1 inh-2: -1; hgDAF-12 ag: 2; hcDAF12 agonist: 7.0*; FXN GAA850 act: 2; ssDAF12 agonist: 1.1*; LXRb hcDAF ctr: 0; hcDAF12 conf: 3

Results for CC(C)Sc1nc2c([nH]c3ccccc32)c(=O)n1C ?
DAX1 inh-1: 0; DAX1 inh-2: 0; hgDAF-12 ag: 0; hcDAF12 agonist: 11*; FXN GAA850 act: 1; ssDAF12 agonist: 1.0*; LXRb hcDAF ctr: 0; hcDAF12 conf: 7.1*

How did O=C(O)C1CCCN(C(=O)/C=C/c2ccccc2)CC1 (configuration not stated) do in these assays?
DAX1 inh-1: 0; hgDAF-12 ag: -2; hcDAF12 agonist: -2; FXN GAA850 act: -2; ssDAF12 agonist: -1

How did COc1ccc(-n2c(SCC(=O)Nc3ccc(C(N)=O)cc3)nc3c([nH]c4ccccc43)c2=O)cc1OC do in these assays?
DAX1 inh-1: 3; DAX1 inh-2: 0; hgDAF-12 ag: -2; hcDAF12 agonist: 9.7*; FXN GAA850 act: 1; ssDAF12 agonist: 0.9*; LXRb hcDAF ctr: 0; hcDAF12 conf: 8.8*

How did Cc1ccc(NC(=O)c2cc(C)no2)cc1 do in these assays?
DAX1 inh-1: 1; DAX1 inh-2: 0; hgDAF-12 ag: 4; hcDAF12 agonist: 1; FXN GAA850 act: 4; ssDAF12 agonist: -1

What do the screens show for `COc1cc(C=C2C(=O)OC(C)(C)OC2=O)ccc1OCC(=O)Nc1ccccc1`?
DAX1 inh-1: 1; DAX1 inh-2: 2; hgDAF-12 ag: 8; hcDAF12 agonist: 7.1*; FXN GAA850 act: 1; ssDAF12 agonist: 0; LXRb hcDAF ctr: 0; hcDAF12 conf: 3

Results for Cn1c(COc2ccccc2)nnc1SCC(=O)Nc1ccccc1-c1ccccc1 ?
DAX1 inh-1: -2; hgDAF-12 ag: 1; hcDAF12 agonist: -4; ssDAF12 agonist: -1

Results for O=C(Nc1ccc2c(c1)OCO2)O[C@@H]1CC[C@@]23CCCN2C(=O)CCC[C@H]3C1 ?
hgDAF-12 ag: 5; hcDAF12 agonist: 1; ssDAF12 agonist: 0

Results for O=C(O)c1ccccc1Nc1cccc(OCc2ccc3ccccc3n2)c1 ?
DAX1 inh-1: 1; DAX1 inh-2: 0; hgDAF-12 ag: 3; hcDAF12 agonist: 6.6*; FXN GAA850 act: -1; ssDAF12 agonist: -1; LXRb hcDAF ctr: 0; hcDAF12 conf: 1

How did O=C(CSc1ncc(-c2ccccc2)n1C1CCCC1)N1CCc2ccccc21 do in these assays?
DAX1 inh-1: 0; DAX1 inh-2: 0; hgDAF-12 ag: 6; hcDAF12 agonist: 7.4*; FXN GAA850 act: 0; ssDAF12 agonist: 0; LXRb hcDAF ctr: 0; hcDAF12 conf: 3

Results for COCCNC(=O)C[C@H]1CC[C@H]2[C@@H](COc3ccc(NC(=O)Nc4cccc(F)c4)cc3C(=O)N2C)O1 ?
DAX1 inh-1: 1; hgDAF-12 ag: -2; hcDAF12 agonist: -1; ssDAF12 agonist: -1
